According to PubChem BioAssay (NCATS):
A number with no mark means an inactive call. The source made the active and inactive calls. The call rests on the fitted dose curve; in most records, active means well fitted activation curve with a large enough effect; inconclusive means small, poorly fitted or top-dose-only effect; inactive means flat fitted curve, though single readings scatter.

Assay: Confirmation and Secondary Assay for Modulators of Hemoglobin Beta Chain Splicing at IVS2 705 locus (AID 930); on activation: % of control where 0% means no effect
Details: HeLa EGFP-705 splicing reporter, GFP fluorescence, 48 h; series mostly up to 46.1 µM; activation: at the top concentration
In short: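 HeLa cells stably carrying EGFP interrupted by mutant beta-globin IVS2-705 intron (CMV-driven) were seeded at 500 cells/well, treated next day with compound for 2 days at 37C; corrected splicing restores EGFP, read as total peak GFP intensity per well.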
Potency means the concentration at half of the fitted maximal effect.

First: N=C(N)c1ccc(OCCCCCOc2ccc(C(=N)N)cc2)cc1
Second: CCCCOc1ccc(CC(=O)NO)cc1
The “activation” value of the first is lower: -0.619% for the first, -0.171% for the second.

First: COc1cc(NS(=O)(=O)c2ccc(N)cc2)nc(OC)n1
Second: COc1cnc(NS(=O)(=O)c2ccc(N)cc2)nc1
The “activation” value of the first is lower: 1.39% for the first, 3.44% for the second.

Compared with COC(=O)Nc1nc2ccc(S(=O)c3ccccc3)cc2[nH]1 (centres undefined), COC(=O)Nc1nc2ccc(C(=O)c3ccccc3)cc2[nH]1 is lower in “activation” value: 0.897% for the first, 0.628% for the second.

Compared with Cc1cccc(Nc2ccncc2S(=O)(=O)NC(=O)NC(C)C)c1, Nc1ccc(S(=O)(=O)Nc2ccccn2)cc1 is lower in “activation” value: 3.55% for the first, 0.818% for the second.

First: CN(C)CCc1c[nH]c2ccc(CS(=O)(=O)N3CCCC3)cc12
Second: CCn1cc(C(=O)O)c(=O)c2cc(F)c(N3CCNCC3)cc21
The “activation” value of the first is lower: 0.646% for the first, 0.721% for the second.

Going from CCn1cc(C(=O)O)c(=O)c2cc(F)c(N3CCNCC3)nc21 to CN1CCCC(n2nc(Cc3ccc(Cl)cc3)c3ccccc3c2=O)CC1 (centres undefined), the “activation” value falls from 3.55% to -0.963%.

Going from Oc1c(Cl)cc(Cl)c2cccnc12 to CCCc1cc(C(N)=S)ccn1, the “activation” value rises from 0.0337% to 0.0979%.

First: CCCCCCNC(=O)n1cc(F)c(=O)[nH]c1=O
Second: Cn1c(=O)c2c(ncn2CC(O)CO)n(C)c1=O (centres undefined)
The “activation” value of the first is lower: 1.98% for the first, 3.4% for the second.

Compared with COC(=O)Nc1nc2ccc(Sc3ccccc3)cc2[nH]1, Cc1cccc(N(C)C(=S)Oc2ccc3ccccc3c2)c1 is lower in “activation” value: 2.6% for the first, 0.628% for the second.

Compared with O=S(=O)(O)CCS, NS(=O)(=O)c1cc2c(cc1Cl)NC(C(Cl)Cl)NS2(=O)=O (centres undefined) is higher in “activation” value: 1.16% for the first, 2.57% for the second.

Going from COc1ccc2c(c1)c(CC(=O)OCC(=O)O)c(C)n2C(=O)c1ccc(Cl)cc1 to Nc1nc(N)c2nc(CNc3ccc(C(=O)NC(CCC(=O)O)C(=O)O)cc3)cnc2n1 (centres undefined), the “activation” value rises from 0.0672% to 0.892%.

Going from S=P(N1CC1)(N1CC1)N1CC1 to CC1=CC(=O)c2ccccc2C1=O, the “activation” value rises from 0.676% to 3.23%.

Going from CC(C)(Sc1cc(C(C)(C)C)c(O)c(C(C)(C)C)c1)Sc1cc(C(C)(C)C)c(O)c(C(C)(C)C)c1 to COc1ccccc1OCC(O)COC(N)=O (centres undefined), the “activation” value rises from -1.17% to 2.19%.

With Nc1nc(=S)c2[nH]cnc2[nH]1 the Potency was 5.01 µM (active).
In the case of O=c1oc2c(O)c(O)cc3c(=O)oc4c(O)c(O)cc1c4c23, the Potency is reported as 10 µM (active).

For CNS(=O)(=O)Cc1ccc2[nH]cc(CCN(C)C)c2c1, the “activation” value was 0.63% [at 38.3 µM].
